# Compound activity from PubChem.
# IL1B secr inh: qHTS for Inhibitors of Inflammasome Signaling: IL-1-beta AlphaLISA Primary Screen | THP-1 LPS/ATP IL-1B secretion, AlphaLISA, 16 h; hits give low values | activity change, % at 57.5 µM | 360,000 tested, 4.7% active; in the data active means activity change below about -50%; inconclusive means mostly about -30% to -49%; further: on the % scale 0 is the no-effect control and ±100 the full control effect
#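 THP-1 cells pretreated 1 hr with compounds (up to 57.5 uM final), then stimulated with LPS (250 ng/mL final) plus ATP (1.25 mM final); secreted IL-1B measured by AlphaLISA after 16 hr, decreased signal indicating inhibition.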
# HepG2 viability: qHTS for Inhibitors of TGF-b: Cytotox Counterscreen; HepG2 CAGA-GFP viability, ATP luminescence, 18 h; 410,000 tested, 0.76% active; Potency, µM (titrated, usually from 46.1 µM), for inactives: top-dose activity change, negative = cytotoxicity, usual class: cytotoxic; further: potency means the concentration at half of the fitted maximal effect
#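 CellTiter-Glo luminescence gave cytotoxicity after 18 hours at 37 degrees C. The cells were HepG2 CAGA-GFP in 1% FBS DMEM, stimulated with 500 pg/mL TGF-beta after compound addition. %Activity was normalised to no-cell wells (complete cell-killing) and DMSO (no toxicity), and curves were fitted and classified.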
# TGFb inhibitor: qHTS for Inhibitors of TGF-b | HepG2 CAGA-GFP TGF-b/SMAD3 reporter, GFP fluorescence, 18 h; TGF-beta stimulated, 500 pg/mL final | Potency, µM (titrated, usually from 46.1 µM), inactives show at the top dose activity, negative = inhibition, actives largely listed as inhibitors | 410,000 tested, 1.2% active; further: potency means the concentration at half of the fitted maximal effect; on the % scale 0 is the no-effect control and ±100 the full control effect; nearly all actives have a fitted effect of over 65% in size
#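 Inhibition was scored as loss of TGF-beta-induced (500 pg/mL final, 18 hours, 37 degrees C) GFP in HEPG2 cells carrying a CAGA-GFP reporter, in DMEM with 1% FBS. Well GFP was summed per cell; Activity was normalised to unstimulated and stimulated DMSO wells, then concentration-response fitting.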
# TDP1 inh: qHTS Assay for Inhibitors of Tyrosyl-DNA Phosphodiesterase (TDP1) | recombinant TDP1, AlphaScreen DNA substrate cleavage | Tyrosyl-DNA phosphodiesterase 1 (Homo sapiens), Q9NUW8 | AID 485290, 2010 | Potency, µM (series often up to 130 µM), for inactives: at the highest dose activity change, negative = inhibition, hits mostly inhibitors | 350,000 tested, 0.28% active; further: potency means the concentration at half of the fitted maximal effect; on the % scale 0 is the no-effect control and ±100 the full control effect; nearly all actives have a fitted effect of over 40% in size
#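 Steps: enzyme plus compound, 15 min RT; add biotin/phosphotyrosine-FITC oligonucleotide (15 nM final), react 5 min; add donor/acceptor beads (10 ug/ml final), 10 min; read AlphaScreen. Tdp1 at 1 nM final.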
# TDP1 cell CPT: qHTS for Inhibitors of human tyrosyl-DNA phosphodiesterase 1 (TDP1): qHTS in cells in presence of CPT; AID 686979, 2013; Potency, µM (series often up to 46.2 µM), inactives show at the highest dose activity change, negative = growth inhibition, hits mostly inhibitors; 420,000 tested, 12% active; chicken DT40 Tdp1-/-;hTDP1 cells + 20 nM CPT, ATP luminescence, 48 h; further: potency means the concentration at half of the fitted maximal effect; on the % scale 0 is the no-effect control and ±100 the full control effect; nearly all actives have a fitted effect of over 55% in size
#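 Chicken DT40 Tdp1-/- cells stably complemented with human TDP1 were seeded at 400 cells/well in medium containing 20 nM camptothecin, exposed to pin-transferred compounds, and grown at 37 °C for at least 48 hr. Viability was read as ATP luminescence.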
# TDP1 cell noCPT: qHTS for Inhibitors of human tyrosyl-DNA phosphodiesterase 1 (TDP1): qHTS in cells in absence of CPT; DT40 Tdp1-/- hTDP1 cells, no CPT, ATP luminescence, 48 h; Potency, µM (highest dose often 46.2 µM), for the others: at the highest dose activity change, negative = growth inhibition, most hits filed as inhibitors; 420,000 tested, 15% active; further: potency means the concentration at half of the fitted maximal effect; on the % scale 0 is the no-effect control and ±100 the full control effect; nearly all actives have a fitted effect of over 55% in size
#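 DT40 Tdp1-/-;hTDP1 cells, no CPT (DMSO vehicle only), 400 cells/well; compounds pin-transferred; ≥48 hr, 37 °C; CellTiter-Glo 30 min RT dark, luminescence read.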
# The depositor's hits bear a star; ? = inconclusive; · = no result shown; [ ] = remark or other dose. Hits are enriched below; roughly 18% of the tested compounds scored in any of these assays. Unless noted, the call rests on the fitted dose curve; in most records, active means well fitted curve in the direction sought with a large enough effect; inconclusive means small, poorly fitted or top-dose-only effect, or another doubt; inactive means no such curve, though single readings can be large; an effect the other way counts as inactive or inconclusive.
SMILES,IL1B secr inh,HepG2 viability,TGFb inhibitor,TDP1 inh,TDP1 cell CPT,TDP1 cell noCPT
CCOc1ccc(-c2c(C#N)c(N)nc3c2c(=O)n(C)c(=O)n3C)cc1OC,9.1,-5.6%,-7.8%,-2.2%,-16.4%,-15.5%
COc1ccc(NC(=S)Nc2cc(-c3ccccc3)[nH]n2)cc1Cl,?,-17.5%,?,7.4%,22.4µM*,?
CCOC(=O)C1(Cc2cccc(OC)c2)CCN(Cc2ccccc2OC)CC1,-4.9,-12.0%,-0.6%,-5.4%,-24.5%,?
CC(=O)Nc1cnc(-c2cccc(C(=O)N3CCOCC3)c2)cn1,9.0,-0.1%,-9.3%,·,6.5%,6.6%
CCOC(=O)N1CCN(S(=O)(=O)c2c[nH]c(C(=O)OC)c2)CC1,18.3,-2.5%,8.3%,5.1%,-4.2%,12.3%
COCCNC(=O)c1ccc(N2CC3CC(C2)c2cccc(=O)n2C3)c(NC(=O)c2ccccc2Cl)c1 (stereo not drawn),?,-41.3%,-12.7%,·,-27.1%,1.0%
CCOC(=O)N1CCN(C2=C(NS(=O)(=O)c3ccc(Br)cc3)C(=O)c3ccccc3C2=O)CC1,12.5,-80.8%,?,·,11.6µM*,16.4µM*
CN1/C(=C\C(=O)Nc2cccnc2)c2ccccc2CC1(C)C,5.7,-0.9%,-1.2%,-0.7%,18.4µM*,10.3µM*
Cc1noc(/C=C/c2cccs2)c1S(=O)(=O)N1CCC(C(=O)Nc2ccc(F)c(Cl)c2)CC1,·,-24.2%,6.31µM*,-2.3%,13µM*,14.6µM*
CN(CC(=O)Nc1ccc(F)cc1)C(=O)c1ccc(-c2ccc(F)cc2)o1,-8.4,19.3%,14.0%,·,?,20.6µM*
COc1ccc(-c2cc(C(=O)OCC(=O)N3CCOCC3)c3ccccc3n2)cc1,-54.1*,-15.5%,4.6%,-4.6%,-15.1%,?
CC(C)C(=O)N1CCN(c2ccc(NC(=O)c3ccco3)cc2Cl)CC1,-3.0,6.6%,29.9%,4.7%[0.0935 µM],?,?
CN(C)c1ncc2nc(-c3cccs3)c(=O)n(Cc3cccs3)c2n1,·,·,·,·,-4.2%,0.5%
CN(C)c1nc(C=C(C#N)C#N)c(Cl)n1-c1ccc(F)cc1,-97.4*,8.91µM*,5.01µM*,0.0%,4.11µM*,5.17µM*
Cc1ccc(S(=O)(=O)Nc2ccc3c(c2)c2c(n3S(=O)(=O)c3ccc(C)cc3)CCCC2=O)cc1,24.9,-6.6%,-0.8%,5.4%,5.8µM*,8.2µM*
CCOC(=O)c1c(-c2ccc(C)cc2)csc1NC(=O)CCSc1nnc2ccccn12,21.6,-4.6%,-5.9%,-2.7%,23.1µM*,23.1µM*
COc1ccc(C2CC(=O)c3cc(-c4nc(-c5cccc([N+](=O)[O-])c5)cs4)c(=O)n(-c4ccccc4C)c3C2)cc1 (stereo not drawn),·,8.0%,-7.3%,2.7%,-29.4%,-12.5%
O=C(Nc1cccc(-c2cccc(Cl)c2)c1)C1CCN(Cc2nccs2)CC1,-26.0,-40.4%,?,·,9.2µM*,5.8µM*
COc1ccccc1CCNC(=O)C(=O)NCC1OCCN1S(=O)(=O)c1ccc(C)cc1 (stereo not drawn),19.9,-5.1%,3.0%,·,-22.6%,?
CN(C)c1nc(=NCc2cccs2)ss1,-60.4*,-33.0%,?,·,0.0259µM*,0.0291µM*
O=C(NCc1ccco1)/C(=C/c1ccc(Cl)cc1)NC(=O)c1ccco1,-8.5,8.1%,0.1%,2.7%[0.0935 µM],-2.8%,3.5%
CCOc1cc(C(=O)Nc2ccc(F)cc2)cc(Br)c1OC,-24.7,-26.4%,-24.1%,-8.0%,-21.3%,?
